Reference: PubChem BioAssay AID1259418 (Broad Institute, 2018)
In all, about 3,400 compounds went through this assay and about 840 (25%) were called active. About 11% were inconclusive and are not listed.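 Rule for the calls: active = fitted half-maximal concentration of signal decrease at or below twice the sample's top tested concentration; inconclusive = flat curve between -70 and -30 percent, or poor fit; inactive = flat within 30 percent, signal rise, or potency above limit.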 These entries were drawn from the full list. Entries with a potency or affinity are not part of this list.

assay: inhibitors of Toxoplasma growth in IFN-γ-primed HeLa – cell-based, ME49Luc, luciferase, 72 h, dose response (AID 1259418); settings: T. gondii ME49Luc in IFN-y HeLa, hits give low values, -100% = high-dose IFN-γ control wells; at 19.5 µM unless noted

Row | Compound | max activity
1 | CCc1c(C)sc2c1CCN(Cc1nc(-c3ccccc3Cl)oc1C)C2c1ccccc1 (configuration not stated) | 11.5% [at 10 µM] (inactive)
2 | CCc1ccc2c(c1)cc(S(=O)(=O)c1ccccc1)c(=O)n2CC(=O)NC(C)CC (configuration not stated) | -8.4% (inactive)
3 | Cc1ccc(-c2nc(Cn3nnc(-c4nc(-c5ccncc5)no4)c3C)c(C)o2)cc1 | 8.58% [at 10 µM] (inactive)
4 | CCc1c(C)sc2c1CCN(Cc1nc(-c3ccccc3C)oc1C)C2c1ccccc1 (configuration not stated) | 25.6% [at 5 µM] (inactive)
5 | CCc1c(C)sc2c1CCN(Cc1nc(-c3ccc(OC)cc3OC)oc1C)C2c1ccccc1 (configuration not stated) | 15.7% (inactive)
6 | O=C(c1cccc(F)c1)N1CC(=O)N2[C@@H](CO)[C@H](c3ccc(/C=C/c4ccccc4)cc3)[C@@H]2C1 | 14.7% [at 5 µM] (inactive)
7 | CCC(=O)N1CC(=O)N2[C@@H](CO)[C@H](c3ccc(C#CCC(C)C)cc3)[C@@H]2C1 | 20.4% [at 10 µM] (inactive)
8 | CCC(=O)N1CC(=O)N2[C@H](CO)[C@H](c3ccc(C#CCC(C)C)cc3)[C@H]2C1 | 9.28% [at 10 µM] (inactive)
9 | CC(C)CC#Cc1ccc([C@H]2[C@@H](CO)N3C(=O)CN(C(=O)c4cccc(F)c4)C[C@@H]23)cc1 | 19.1% [at 10 µM] (inactive)
10 | CCC(=O)N1CC(=O)N2[C@@H](CO)[C@@H](c3ccc(C#CCC(C)C)cc3)[C@@H]2C1 | 22.8% [at 10 µM] (inactive)
11 | CCc1ccc(CNc2nc(-c3ccc(OC)cc3)nc3ccccc23)cc1 | -7.47% [at 0.16 µM] (inactive)
12 | COc1ccccc1NC(=O)N1CCN(Cc2nc(-c3cccc(Cl)c3)oc2C)CC1 | 15.9% [at 1.35 µM] (inactive)
13 | COc1ccc(NC(=O)Nc2ccc(-c3nc(-c4ccccc4)co3)cc2)cc1OC | 91.2% (inactive)
14 | O=C(Cc1cccc(F)c1)N1CCC2(CC1)Nc1ccccc1-n1cccc12 | 9.66% [at 10 µM] (inactive)
15 | COc1cc(NC(=O)Nc2ccc(-c3nc(-c4ccccc4)co3)cc2)cc(OC)c1OC | 43.1% (inactive)
16 | CCc1ccc2c(c1)cc(S(=O)(=O)c1ccccc1)c(=O)n2CC(=O)N1CCCCC1 | 9.02% [at 0.16 µM] (inactive)
17 | CC(c1cc2ccccc2s1)N(O)C(N)=O (configuration not stated) | 22.5% (inactive)
18 | Cc1ccc2c(c1)cc(S(=O)(=O)c1ccccc1)c(=O)n2CC(=O)NCc1ccc(F)cc1 | 3.98% [at 10 µM] (inactive)
19 | COc1ccc(-c2nc(Cn3nnc(-c4nc(-c5ccc(Cl)c(F)c5)no4)c3C)c(C)o2)cc1 | -11.8% [at 10 µM] (inactive)
20 | CCN1C(=O)CCc2cc(NC(=O)Cc3cccs3)ccc21 | -9.98% [at 0.35 µM] (inactive)
21 | Cc1ccc(-c2coc(-c3ccc(NC(=O)Nc4ccc(C)c(C)c4)cc3)n2)cc1 | 12% [at 2.6 µM] (inactive)
22 | N#Cc1cccc(C(=O)N2CCC3C2CC(=O)N3Cc2ccncc2)c1 (configuration not stated) | 25.6% (inactive)
23 | CCN1C(=O)CCc2cc(NC(=O)c3cccc(C#N)c3)ccc21 | -7.75% [at 0.16 µM] (inactive)
24 | Cc1oc(-c2ccccc2)nc1Cn1nnc(-c2nc(-c3cccc(F)c3)no2)c1C | 9.95% (inactive)

Row | Compound | max activity
25 | COc1ccc2c(c1)NC1(CCN(C(=O)Cc3ccccc3)CC1)c1cccn1-2 | 5.44% [at 0.35 µM] (inactive)
26 | CCOc1ccc(NC(=O)COc2nc(CC)nc3ccccc23)cc1 | 16% [at 10 µM] (inactive)
27 | Cc1ccc(S(=O)(=O)Nc2ccc3c(c2)C(=O)N([C@H](C)CO)C[C@H](C)[C@H](CN(C)Cc2ccc(C(F)(F)F)cc2)O3)cc1 | 19.4% [at 10 µM] (inactive)
28 | CCOc1ccc(-c2nc3c(s2)CN(S(=O)(=O)c2ccccc2Cl)CC3)cc1 | 22.6% (inactive)
29 | O=C(c1cccc(F)c1)N1CCC2(CC1)Nc1ccc(Cl)cc1-n1cccc12 | 9.53% [at 0.68 µM] (inactive)
30 | CCOc1ccccc1NC(=O)CN1CCC2(CC1)N=C(c1ccc(F)cc1)C(=O)N2 | 13% (inactive)
31 | Cc1nc(CCNC(=O)[C@H]2CCCN2S(=O)(=O)c2cccc(Cl)c2)cs1 | -9.1% [at 0.35 µM] (inactive)
32 | CCOc1ccc(-c2nc(CN(c3ccc(OC)cc3)S(=O)(=O)c3ccc(C)cc3)c(C)o2)cc1 | 8.75% [at 1.35 µM] (inactive)
33 | Cc1ccc2c(c1C)-n1cccc1C1(CCN(C(=O)Cc3ccccc3)CC1)N2 | 4.08% [at 0.68 µM] (inactive)
34 | CCOc1ccc(-c2nc(CN(c3ccccc3)S(=O)(=O)c3cccs3)c(C)o2)cc1OC | -33.6% [at 10 µM] (inactive)
35 | CCOc1ccc(-c2nc(CN(c3ccc(C)cc3)S(=O)(=O)c3cccs3)c(C)o2)cc1OC | 101% [at 10 µM] (inactive)
36 | COc1ccccc1NC(=O)N1CCc2nc(-c3ccc(OC)c(OC)c3)sc2C1 | 6.68% [at 0.16 µM] (inactive)
37 | C[C@]12CCC3=C4CCC(=O)C=C4CC[C@H]3[C@@H]1CC[C@@]2(O)CC#N | 15.3% (inactive)
38 | Cc1ccc(N2CCC[C@]3(C(=O)O)CN(CCN(C)C)C[C@H]3C2)nn1 | 40.3% (inactive)
39 | Cc1cccc(N2CCN(C(=O)c3ccc(-c4csc(C5CC5)n4)cc3)CC2)c1C | -9.59% [at 0.35 µM] (inactive)
40 | CSc1cccc(NC(=O)CN2CCC3(CC2)N=C(c2ccc(Cl)cc2)C(=O)N3)c1 | -30.9% (inactive)
41 | COc1ccc(C2=NC3(CCN(CC(=O)Nc4cccc(Cl)c4)CC3)NC2=O)cc1 | -14.8% [at 2.6 µM] (inactive)
42 | CSc1cccc(NC(=O)CN2CCC3(CC2)N=C(c2cccc(F)c2)C(=O)N3)c1 | 27.3% (inactive)
43 | COc1cccc(NC(=O)CN2CCC3(CC2)N=C(c2cccc(Cl)c2)C(=O)N3)c1 | -20.4% [at 0.68 µM] (inactive)
44 | Cc1ccc(C2=NC3(CCN(CC(=O)Nc4ccc(Cl)cc4)CC3)NC2=O)cc1 | 19.9% [at 1.35 µM] (inactive)
45 | Cc1ccccc1NC(=O)CN1CCC2(CC1)N=C(c1cccc(Cl)c1)C(=O)N2 | -14.5% (inactive)
46 | COc1ccc(NC(=O)CN2CCC3(CC2)N=C(c2ccc(C)cc2)C(=O)N3)c(OC)c1 | -8.99% [at 5 µM] (inactive)
47 | COc1ccccc1NC(=O)CN1CCC2(CC1)N=C(c1cccc(C)c1)C(=O)N2 | 13.7% [at 0.35 µM] (inactive)
